Laboratory results taken from the supplement of paper PMC12350171.
Where a name gives a salt, the structure may show the parent alone.

test system: P. vulgatus WT; assay: growth AUC normalised to DMSO control (median) (fraction of control); higher = less growth inhibition, active = hit call of the paper; conditions: 20 µM;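 active = normalised median growth AUC below 0.1 of DMSO control; inactive = AUC 0.1 or higher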
Outline: (§1)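 Anaerobic growth was tracked hourly at OD578 for 24 h in 96-well plates of mGAM seeded at OD578 0.01 with each approved-drug library compound at 20 μM and 1% DMSO. Strains had first been passaged twice overnight without oxygen. Three biological replicates were run. The reported median is the area under the curve, calculated by the trapezoidal rule on curves truncated at entry into stationary phase and normalised to vehicle wells on the same plate.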
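Further: active when median AUC fell below 0.1.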

Compound	growth AUC normalised to DMSO control
CN1CCN(C(=O)OC2c3nccnc3C(=O)N2c2ccc(Cl)cn2)CC1 (configuration not stated) [Zopiclone]	1.01 (inactive)
CN1C(=O)CCS(=O)(=O)C1c1ccc(Cl)cc1 (configuration not stated) [Chlormezanone]	1.02 (inactive)
CN(C)[C@@H]1C(=O)C(C(N)=O)=C(O)[C@@]2(O)C(=O)C3=C(O)c4c(O)cccc4[C@@](C)(O)[C@H]3[C@H](O)[C@@H]12 [Oxytetracycline dihydrate]	0.0112 (active)
N[C@@H]1C[C@H]1c1ccccc1 [Tranylcypromine hydrochloride]	1.05 (inactive)
NC(=O)C[S+]([O-])C(c1ccccc1)c1ccccc1 (configuration not stated) [Modafinil]	0.993 (inactive)
COc1ccc(C(=O)N2CCCC2=O)cc1 [Aniracetam]	1.01 (inactive)
C[C@]12CCC(=O)C(O)=C1CC[C@@H]1[C@@H]2CC[C@]2(C)C(=O)CC[C@@H]12 [Formestane]	0.982 (inactive)
CCC(=O)O[C@H]1CC[C@H]2[C@@H]3CCC4=CC(=O)CC[C@]4(C)[C@H]3CC[C@]12C [Testosterone propionate]	1.01 (inactive)
CCNCC(O)c1cccc(O)c1 (configuration not stated) [Etilefrine hydrochloride]	0.995 (inactive)
CC(=O)OC1CN2CCC1CC2 (configuration not stated) [Aceclidine hydrochloride]	1.03 (inactive)
CN1[C@@H]2CC[C@H]1C[C@@H](OC1c3ccccc3CCc3ccccc31)C2 [Deptropine citrate]	0.945 (inactive)
NC(=O)CN1CCCC1=O [Piracetam]	0.982 (inactive)
CC(=O)[C@H]1CC[C@H]2[C@@H]3CC[C@H]4C[C@H](O)CC[C@]4(C)[C@H]3C(=O)C[C@]12C [Alfaxalone]	0.996 (inactive)
CCC1(c2ccc(N)cc2)CCC(=O)NC1=O (configuration not stated) [Glutethimide, para-amino]	1.04 (inactive)
COc1ccc(Cc2nccc3cc(OC)c(OC)cc23)cc1OC [Papaverine hydrochloride]	1.01 (inactive)
C[C@]12Cc3c[nH]nc3C[C@@H]1CC[C@@H]1[C@@H]2CC[C@@]2(C)[C@H]1CC[C@]2(C)O [Stanozolol]	0.966 (inactive)
O=c1[nH]c2ccccc2n1C1CCN(CCCC(c2ccc(F)cc2)c2ccc(F)cc2)CC1 [Pimozide]	1 (inactive)
CN1CCC2(C)c3cc(O)ccc3N(C)C12 (single isomer, unassigned; (-)) [(-) Eseroline fumarate salt]	0.999 (inactive)
CC[C@@H](CO)NC(=O)[C@@H]1C=C2c3cccc4[nH]cc(c34)C[C@H]2N(C)C1 [Methylergometrine maleate]	0.952 (inactive)
COc1ccc2c(c1)[C@]13CCCC[C@@H]1[C@H](C2)N(C)CC3 [Dextromethorphan hydrobromide monohydrate]	1 (inactive)
O=P1(N(CCCl)CCCl)NCCCO1 (configuration not stated) [Cyclophosphamide]	1 (inactive)
CN1C[C@H](CNC(=O)OCc2ccccc2)C[C@@H]2c3cccc4c3c(cn4C)C[C@H]21 [Metergoline]	0.885 (inactive)
O=[N+]([O-])O[C@H]1CO[C@H]2[C@@H]1OC[C@H]2O[N+](=O)[O-] [Isosorbide dinitrate]	0.94 (inactive)
CCC(=O)O[C@@](Cc1ccccc1)(c1ccccc1)[C@@H](C)CN(C)C [Levopropoxyphene napsylate]	1.05 (inactive)
CCCC[N+]1(C)[C@@H]2C[C@@H](OC(=O)[C@H](CO)c3ccccc3)C[C@H]1[C@@H]1O[C@@H]12 (some centres not stated) [N-Butylscopolammonium bromide]	1 (inactive)
C[C@]12CC[C@H](O)C[C@H]1CC[C@@H]1[C@@H]2C[C@@H](O)[C@]2(C)[C@@H](C3=CC(=O)OC3)CC[C@]12O [Digoxigenin]	1.04 (inactive)
OC(c1ccccc1)(c1ccccc1)C1CCNCC1 [Azacyclonol]	1.03 (inactive)
CN1[C@@H]2C[C@@H](OC(=O)[C@H](CO)c3ccccc3)C[C@H]1[C@@H]1O[C@@H]12 [Scopolamine hydrochloride]	1.05 (inactive)

test system: S. enterica typhimurium WT; assay: as above; conditions: 20 µM
Outline: as §1

Compound	growth AUC normalised to DMSO control
CN(C)[C@@H]1C(=O)C(C(N)=O)=C(O)[C@@]2(O)C(=O)C3=C(O)c4c(O)cccc4[C@@](C)(O)[C@H]3C[C@@H]12 [Tetracycline hydrochloride]	0.0084 (active)
CC(Cc1ccc(O)cc1)NCC(O)c1cc(O)cc(O)c1 (configuration not stated) [Fenoterol hydrobromide]	1.01 (inactive)
Clc1ccc(C(OCCN2CCCCC2)c2ccccc2)cc1 (configuration not stated) [Cloperastine hydrochloride]	1 (inactive)
CC(O)(CS(=O)(=O)c1ccc(F)cc1)C(=O)Nc1ccc(C#N)c(C(F)(F)F)c1 (configuration not stated) [Bicalutamide]	1.01 (inactive)
CCN(C(C)=O)c1cccc(-c2ccnc3c(C#N)cnn23)c1 [Zaleplon]	1 (inactive)
NCCCNCCSP(=O)(O)O [Amifostine]	1.02 (inactive)
C[C@]12COC(=O)C[C@@H]1CC[C@@H]1[C@@H]2CC[C@@]2(C)[C@H]1CC[C@]2(C)O [Oxandrolone]	1.01 (inactive)
Oc1cc(Cl)ccc1Oc1ccc(Cl)cc1Cl [Triclosan]	0.00521 (active)
C=CCN1CC[C@]23c4c5ccc(O)c4O[C@H]2C(=O)CC[C@@]3(O)[C@H]1C5 [Naloxone hydrochloride]	1.01 (inactive)
CC(=O)OCC(=O)[C@H]1CC[C@H]2[C@@H]3CC[C@H]4C[C@H](O)CC[C@]4(C)[C@H]3C(=O)C[C@]12C [Alfadolone acetate]	1.01 (inactive)
S=C(NC1CCCCC1)N1CCC(c2cnc[nH]2)CC1 [Thioperamide maleate]	0.997 (inactive)
CN1CCN(C(=O)OC2c3nccnc3C(=O)N2c2ccc(Cl)cn2)CC1 (configuration not stated) [Zopiclone]	0.994 (inactive)
CN1C(=O)CCS(=O)(=O)C1c1ccc(Cl)cc1 (configuration not stated) [Chlormezanone]	1 (inactive)
CN(C)[C@@H]1C(=O)C(C(N)=O)=C(O)[C@@]2(O)C(=O)C3=C(O)c4c(O)cccc4[C@@](C)(O)[C@H]3[C@H](O)[C@@H]12 [Oxytetracycline dihydrate]	0.0149 (active)
N[C@@H]1C[C@H]1c1ccccc1 [Tranylcypromine hydrochloride]	1.01 (inactive)
NC(=O)C[S+]([O-])C(c1ccccc1)c1ccccc1 (configuration not stated) [Modafinil]	1 (inactive)
COc1ccc(C(=O)N2CCCC2=O)cc1 [Aniracetam]	0.995 (inactive)
C[C@]12CCC(=O)C(O)=C1CC[C@@H]1[C@@H]2CC[C@]2(C)C(=O)CC[C@@H]12 [Formestane]	0.997 (inactive)
CCC(=O)O[C@H]1CC[C@H]2[C@@H]3CCC4=CC(=O)CC[C@]4(C)[C@H]3CC[C@]12C [Testosterone propionate]	1.02 (inactive)
CCNCC(O)c1cccc(O)c1 (configuration not stated) [Etilefrine hydrochloride]	0.993 (inactive)

Compound	growth AUC normalised to DMSO control
CC(=O)OC1CN2CCC1CC2 (configuration not stated) [Aceclidine hydrochloride]	1.01 (inactive)
CN1[C@@H]2CC[C@H]1C[C@@H](OC1c3ccccc3CCc3ccccc31)C2 [Deptropine citrate]	0.994 (inactive)
NC(=O)CN1CCCC1=O [Piracetam]	0.984 (inactive)
CC(=O)[C@H]1CC[C@H]2[C@@H]3CC[C@H]4C[C@H](O)CC[C@]4(C)[C@H]3C(=O)C[C@]12C [Alfaxalone]	1 (inactive)
CCC1(c2ccc(N)cc2)CCC(=O)NC1=O (configuration not stated) [Glutethimide, para-amino]	1.02 (inactive)
COc1ccc(Cc2nccc3cc(OC)c(OC)cc23)cc1OC [Papaverine hydrochloride]	1.01 (inactive)
C[C@]12Cc3c[nH]nc3C[C@@H]1CC[C@@H]1[C@@H]2CC[C@@]2(C)[C@H]1CC[C@]2(C)O [Stanozolol]	1.02 (inactive)
O=c1[nH]c2ccccc2n1C1CCN(CCCC(c2ccc(F)cc2)c2ccc(F)cc2)CC1 [Pimozide]	0.998 (inactive)
CN1CCC2(C)c3cc(O)ccc3N(C)C12 (single isomer, unassigned; (-)) [(-) Eseroline fumarate salt]	1.01 (inactive)
CC[C@@H](CO)NC(=O)[C@@H]1C=C2c3cccc4[nH]cc(c34)C[C@H]2N(C)C1 [Methylergometrine maleate]	0.993 (inactive)
COc1ccc2c(c1)[C@]13CCCC[C@@H]1[C@H](C2)N(C)CC3 [Dextromethorphan hydrobromide monohydrate]	0.995 (inactive)
O=P1(N(CCCl)CCCl)NCCCO1 (configuration not stated) [Cyclophosphamide]	1.01 (inactive)
CN1C[C@H](CNC(=O)OCc2ccccc2)C[C@@H]2c3cccc4c3c(cn4C)C[C@H]21 [Metergoline]	0.992 (inactive)
O=[N+]([O-])O[C@H]1CO[C@H]2[C@@H]1OC[C@H]2O[N+](=O)[O-] [Isosorbide dinitrate]	0.996 (inactive)
CCC(=O)O[C@@](Cc1ccccc1)(c1ccccc1)[C@@H](C)CN(C)C [Levopropoxyphene napsylate]	1 (inactive)
CCCC[N+]1(C)[C@@H]2C[C@@H](OC(=O)[C@H](CO)c3ccccc3)C[C@H]1[C@@H]1O[C@@H]12 (some centres not stated) [N-Butylscopolammonium bromide]	1 (inactive)
C[C@]12CC[C@H](O)C[C@H]1CC[C@@H]1[C@@H]2C[C@@H](O)[C@]2(C)[C@@H](C3=CC(=O)OC3)CC[C@]12O [Digoxigenin]	1.01 (inactive)
OC(c1ccccc1)(c1ccccc1)C1CCNCC1 [Azacyclonol]	1.01 (inactive)
CN1[C@@H]2C[C@@H](OC(=O)[C@H](CO)c3ccccc3)C[C@H]1[C@@H]1O[C@@H]12 [Scopolamine hydrochloride]	1 (inactive)
